According to PubChem BioAssay:

target: Nuclear receptor coactivator 3 (Homo sapiens) (UniProt Q9Y6Q9); test: NCOA3 GAL4-fusion reporter inhibition – cell-based, luminescence, quadruplicate, confirmation (AID 588792); conditions: HEK293 GAL4-SRC3 luciferase reporter, at 3.6 µM, hits give high values;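 also: 0% = DMSO treated cells and 100% = gossypol at 36 µM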
Sequence (Q9Y6Q9 whole entry, looked up, the tested form may be a part): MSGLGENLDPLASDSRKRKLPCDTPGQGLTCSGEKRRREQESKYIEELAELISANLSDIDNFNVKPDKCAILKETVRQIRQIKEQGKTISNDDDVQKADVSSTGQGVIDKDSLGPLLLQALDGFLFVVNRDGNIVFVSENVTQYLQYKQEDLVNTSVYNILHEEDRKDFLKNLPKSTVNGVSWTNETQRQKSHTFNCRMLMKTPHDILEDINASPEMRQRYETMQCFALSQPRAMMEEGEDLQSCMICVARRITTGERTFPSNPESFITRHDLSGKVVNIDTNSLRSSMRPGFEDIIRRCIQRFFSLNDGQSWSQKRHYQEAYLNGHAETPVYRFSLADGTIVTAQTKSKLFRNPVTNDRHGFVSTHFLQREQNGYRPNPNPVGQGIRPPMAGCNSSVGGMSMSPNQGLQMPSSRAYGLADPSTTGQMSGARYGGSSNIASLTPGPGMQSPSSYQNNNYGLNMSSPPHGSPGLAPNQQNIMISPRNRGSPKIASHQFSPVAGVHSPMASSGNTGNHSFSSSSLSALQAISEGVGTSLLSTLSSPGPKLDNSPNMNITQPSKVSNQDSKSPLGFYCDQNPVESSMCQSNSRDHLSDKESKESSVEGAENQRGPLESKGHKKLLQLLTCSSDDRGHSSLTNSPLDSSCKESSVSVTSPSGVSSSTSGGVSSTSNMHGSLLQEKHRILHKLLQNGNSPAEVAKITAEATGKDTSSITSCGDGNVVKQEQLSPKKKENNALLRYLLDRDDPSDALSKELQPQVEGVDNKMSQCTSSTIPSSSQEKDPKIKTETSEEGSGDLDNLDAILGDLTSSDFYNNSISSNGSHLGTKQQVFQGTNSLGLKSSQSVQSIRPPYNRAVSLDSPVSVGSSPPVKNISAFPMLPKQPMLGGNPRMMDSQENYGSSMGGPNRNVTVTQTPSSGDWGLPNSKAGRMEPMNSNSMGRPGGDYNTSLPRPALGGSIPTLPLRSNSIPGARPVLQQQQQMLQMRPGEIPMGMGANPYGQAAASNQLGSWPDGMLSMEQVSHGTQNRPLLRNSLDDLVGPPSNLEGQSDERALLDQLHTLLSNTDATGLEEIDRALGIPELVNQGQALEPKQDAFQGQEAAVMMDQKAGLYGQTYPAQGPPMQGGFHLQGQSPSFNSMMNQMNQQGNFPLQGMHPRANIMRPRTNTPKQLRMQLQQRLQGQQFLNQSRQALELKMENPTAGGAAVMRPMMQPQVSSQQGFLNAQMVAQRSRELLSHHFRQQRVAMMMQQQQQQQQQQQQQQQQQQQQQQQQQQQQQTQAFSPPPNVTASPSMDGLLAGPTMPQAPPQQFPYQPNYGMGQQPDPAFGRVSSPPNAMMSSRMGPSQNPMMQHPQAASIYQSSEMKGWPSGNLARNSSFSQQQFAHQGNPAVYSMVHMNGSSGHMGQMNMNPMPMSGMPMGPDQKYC

inhibition, inactive:
CCN(C(=O)c1cnc(OC)cc1C(F)(F)F)c1ccc(Cl)cc1 9.44%, COc1ccc(NC(=O)c2cc(C3CC3)nc3c2cnn3C(C)C)cc1OC -12.8%, CCC(=O)NC(c1cccs1)c1ccc2cccnc2c1O (centres undefined) 33.1%, NCCCn1c(C(=O)c2cc(Cl)c(N)c(Cl)c2)c2ccc([N+](=O)[O-])cc2[n+]1[O-] 26.8%, COc1ccc(CNC(=O)[C@H](Cc2ccccc2)NC(=O)C2CCN(C(=O)[C@H](C)N)CC2)cc1 12.2%, CCSc1nsc(NC(=O)Nc2cccc(F)c2)n1 13.2%, COc1cccc(C(=O)/C=C/c2ccc(OCC#N)c(OC)c2)c1 22.2%, Cn1c(N)c(C(=O)COC(=O)C2CC(=O)N(Cc3ccccc3)C2)c(=O)n(C)c1=O (centres undefined) -0.18%, COc1cccc(/C=N/NC(=O)C(C)n2nc(C)c([N+](=O)[O-])c2C)c1O (centres undefined) 10.2%, COc1ccccc1NS(=O)(=O)c1cc(NC(=O)c2ccc(Cl)nc2)ccc1Cl 9.43%, CC(=O)c1cccc(NC(=O)c2cc(S(=O)(=O)N3CCOCC3)cs2)c1 2.71%, COCCN(CCOC)S(=O)(=O)c1ccc(C(=O)Nc2nc3c(s2)CCc2ccccc2-3)cc1 0.71%, O=C(Nc1nc(-c2ccccn2)cs1)c1ccc(F)c(S(=O)(=O)N2CCOCC2)c1 28%, Cn1nc(C(F)(F)F)cc1C(=O)Nc1ccc(Cl)cc1 4.63%
